# Screens: PubChem BioAssay, several laboratories
# ERa SRC1 pot = ER-alpha (human) coactivator binding potentiation | P03372 | TR-FRET ERalpha-LBD/SRC-Cy5 coactivator binding, 2 h; 100 = basal binding, no effect | coactivator binding (% of control), % at 25.6 µM | 86,000 compounds, 1.3% hits | AID 639; in the data active = activity above about 200%;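 note: binding measured in presence of low estradiol as agonist stimulus; 0% = peptide alone without receptor and 100% = receptor with peptide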
# ERb SRC1 inh = blocks coactivator binding to human estrogen receptor beta; TR-FRET ER-beta LBD / SRC1-Cy5 peptide binding; receptor agonist-loaded with 1 µM estradiol; 86,000 compounds, 1.3% hits; inhibition, % at 25.6 µM; Q92731;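 active = compounds whose percent inhibition of the receptor-coactivator binding signal exceeds about 50% in the single-dose screen, limit read from the data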;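 note: 0% = receptor plus peptide wells without compound and 100% = peptide-only wells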
# Target sequence (Q92731 whole entry, looked up, the tested form may be a part): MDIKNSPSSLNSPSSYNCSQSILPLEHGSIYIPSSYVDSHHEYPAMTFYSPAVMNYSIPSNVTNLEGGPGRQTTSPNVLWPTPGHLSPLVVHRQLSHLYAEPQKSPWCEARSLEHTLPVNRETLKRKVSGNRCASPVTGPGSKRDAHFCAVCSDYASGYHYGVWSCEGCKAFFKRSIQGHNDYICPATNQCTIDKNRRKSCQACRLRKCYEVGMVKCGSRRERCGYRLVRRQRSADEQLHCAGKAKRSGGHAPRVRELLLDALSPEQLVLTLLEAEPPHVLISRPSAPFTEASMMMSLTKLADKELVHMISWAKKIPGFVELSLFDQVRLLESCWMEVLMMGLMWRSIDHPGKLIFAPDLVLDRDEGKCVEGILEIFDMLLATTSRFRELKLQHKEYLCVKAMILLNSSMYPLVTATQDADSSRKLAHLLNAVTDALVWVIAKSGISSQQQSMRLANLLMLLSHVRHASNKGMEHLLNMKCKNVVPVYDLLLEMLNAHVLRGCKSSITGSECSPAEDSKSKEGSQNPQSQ
# FAK inh = blocks human focal adhesion kinase activity; biochemical FAK kinase activity assay; inhibition, %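 (tested at 7 µM)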; 97,000 compounds, 0.84% hits;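 note: 0% = DMSO and 100% = reference compound high control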
# ERa SRC1 inh = ER-alpha (human) coactivator binding inhibition | 86,000 compounds, 1.7% hits | inhibition, % at 25.6 µM | TR-FRET ER-alpha LBD / SRC-1 peptide, estradiol-bound | P03372; in the data active = inhibition above about 50%;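 note: 0% = receptor plus peptide control and 100% = peptide only without receptor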
# Smad3 inh = Smad3 (human) transcription factor binding inhibition; P84022; TR-FRET Smad3/Dy647-FoxH1 peptide binding, europium anti-His; inhibition, % at 25 µM; 88,000 compounds, 0.29% hits; AID 630;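 active = compounds that reduce the energy-transfer binding signal between the protein and its labelled peptide by more than half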;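 note: 0% = Smad3 plus labelled peptide maximal FRET and 100% = peptide-only background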
# FAK inh conf = FAK (human) inhibition confirmed; inhibition, % at 7 µM; shares compounds with FAK inh; 750 compounds, 28% hits; FAK kinase biochemical inhibition assay
# An asterisk follows results filed as active; . = no result given; [ ] = remark or other dose. Hits are enriched below; roughly 3.3% of the tested compounds scored in any of these assays. Cut-off read from the data, not from the text of the source, unless noted: active = inhibition above about 19%; inactive = the rest.
SMILES,ERa SRC1 pot,ERb SRC1 inh,FAK inh,ERa SRC1 inh,Smad3 inh,FAK inh conf
CCOC(=O)c1cnc2cc(Cl)c(OC)cc2c1NCC1CCCO1 (stereo not given),.,.,20*,.,.,6
O=C(c1ccco1)[C@@H]1[C@@H]2C(=O)N(c3ccccc3)C(=O)[C@@H]2C2c3ccccc3C=CN21 (stereo not given in full),.,.,19*,.,.,6
COc1ccc(-n2cnnc2SCC(=O)Nc2cc(C(C)(C)C)nn2-c2ccccc2)cc1,100,-8,23*,2,-12,12
Cc1occc1C(=O)NCc1ccc2c(c1)OCO2,96,18,0,17,6,.
COc1ccc(C(=O)c2sc3nc(-c4ccccc4)ccc3c2N)cc1OC,.,.,59*,.,.,34*
COc1ccc(CCNC(=O)c2ccc3nc(-c4ccco4)c(-c4ccco4)nc3c2)cc1OC,36,94*[fluorescence artefact?],54*,90*[fluorescence artefact?],-1,2
COc1ccc2sc3ccccc3c(=O)c2c1,.,.,29*,.,.,12
COc1ccc2nc3oc(C(=O)NCc4cccs4)cc3cc2c1,.,.,32*,.,.,10
CCc1nc(NCc2cccnc2)c2oc3ccccc3c2n1,100,-1,20*,-3,-17,5
COC(=O)c1cccc2c1-c1ccccc1/C2=N/O,89,-7,50*,5,11,28*
Cc1n[nH]c(C)c1N=Nc1cc(Cl)ccc1Cl,.,.,41*,.,.,21*
CC(C(=O)NC1CCCC1)N(C(=O)c1snc(C(N)=O)c1N)c1ccc2c(c1)OCCO2 (stereo not given),91,9,21*,5,-1,4
COc1cc2[nH]c(=O)n(CCCCCC(=O)N3CCN(c4ccccc4)CC3)c(=O)c2cc1OC,102,1,3,5,8,.
COCCOC(=O)c1c(C)oc2ccc(NS(=O)(=O)c3ccccc3)cc12,106,0,2,0,1,.
CCOC(=O)C1=C(C)OC(N)=C(C#N)C1c1cc2ccccc2nc1N1CCCCC1 (stereo not given),32,-21,1,-36,12,.
CC(=O)N(/N=C1\Sc2ccccc2C1=O)c1ccccc1C,55,14,22*,38,11,17
COc1ccc(C(=O)OCC(=O)Nc2ccc(F)c(F)c2F)cc1OC,92,-3,0,-9,-1,.
Cn1c2ccccc2c2nnc(SCN3C(=O)c4ccccc4C3=O)nc21,108,-7,.,10,-9,.
CC(C)(C)c1ccc(O)c(CN(Cc2cc(C(C)(C)C)ccc2O)C2CCCCC2)c1,.,.,.,.,11,.
O=C(CC1C(=O)NCCN1C(=S)Nc1ccccc1)Nc1ccc2c(c1)OCCO2 (stereo not given),127,-2,23*,-7,-1,1
CCn1c2ccccc2c2nnc(SCC(=O)Nc3cc(C)on3)nc21,136,30,-3,20,3,.
O=C(CCCn1c(=O)c2sccc2n(Cc2ccc(F)cc2)c1=O)NCc1ccco1,97,-5,3,-1,-5,.
Cc1ccc(C(=O)ONc2ccc(N=O)cc2)cc1,.,.,-2,.,.,.
O=C(O)CCNc1ccccc1C(=O)O,.,.,.,.,1,.
N=C1/C(=C/c2cccs2)C(=O)N=C2SN=C(SCc3ccccc3)N12,.,.,-4,.,.,.
SMILES,ERa SRC1 pot,ERb SRC1 inh,FAK inh,ERa SRC1 inh,Smad3 inh,FAK inh conf
Cc1cc(S(=O)(=O)Nc2ccc(C(=O)N3CCN(C(=O)c4ccco4)CC3)cc2)ccc1F,.,.,1,.,.,.
CCCSC1=N/C(=C\C=C\c2ccco2)C(=O)S1,62,63*,25*,75*[fluorescence artefact?],3,5
COCCOC(=O)C1=C(C)NC2=C(C(=O)CC(c3cccs3)C2)C1c1ccsc1 (stereo not given),84,25,23*,10,0,19*
CCN(CC(=O)O)CC(=O)O,.,.,.,.,-8,.
CCOC(=O)c1cccc(NS(=O)(=O)c2c(C)[nH]c(=O)[nH]c2=O)c1,107,-8,21*,-1,-7,4
Nc1ccc(-c2nc3c(Cl)cc(N)cc3[nH]2)cc1,96,21,25*,6,7,4
Cn1c(=O)[nH]c(=O)c2c1nc(Br)n2CCCSc1nc2ccccc2o1,84,2,19*,0,2,1
O=c1[nH]c(=S)[nH]c2c1CN(CCCN1CCOCC1)CN2,.,.,.,.,9,.
COc1ccc(Cc2nc3ccc(S(=O)(=O)N4CCOCC4)cc3[nH]2)cc1OC,110,-6,3,-4,-21,.
Cn1c(=O)[nH]c(=O)c2c1nc(N1CCCC1)n2CCCSc1nc2ccccc2o1,113,-7,.,-6,11,.
COC(=O)[C@@H]1O[C@H](SCCN)[C@@H](O)[C@H](O)[C@H]1O,.,.,.,.,39,.
C[N+]1(CCC[N+]2(C)C[C@@H]3[C@H](C2)[C@@H]2C=C[C@H]3CC2)CCOCC1 (stereo not given in full),.,.,.,.,37,.
Cc1oc(-c2ccccc2F)nc1CS(=O)(=O)CC(=O)NCc1ccco1,22,91*[fluorescence artefact?],27*,91*[fluorescence artefact?],78*,-1
CN(CCO)c1nc(N)c2c(N)nc3c(c2c1C#N)CC(=O)N3C1CCCC1,57,34,35*,24,8,0
Cc1ccn2c(NC(=O)c3ccco3)c(-c3ccccc3)nc2c1,109,-17,-3,-17,-1,.
O=S(=O)(c1ccccc1Cl)N1CCCC(c2nc(-c3cccnc3)no2)C1 (stereo not given),107,-3,6,-5,6,.
Cc1ccc(NC(=O)CSc2nnc(-c3ccco3)c(-c3ccco3)n2)cc1,43,74*[fluorescence artefact?],19*,81*[fluorescence artefact?],10,1
O=Cc1cn(-c2ccccc2)nc1-c1cc2cc(O)ccc2oc1=O,.,.,30*,.,.,14
O=C(CSc1nc2ccccc2c(=O)n1Cc1ccco1)N1CCCCCC1,106,3,36*,14,-3,10
COc1ccc(-n2nnnc2SCC(=O)Nc2nc3c(s2)CCCC3)cc1,101,-10,24*,-4,-4,6
COc1ccc(-n2nc(C(=O)NCC(=O)Nc3ccccn3)c3ccccc3c2=O)cc1Cl,.,.,23*,.,.,45*
N#C[C@H](c1ccccc1)N1CCCN([C@@H](C#N)c2ccccc2)C1c1ccccc1O (stereo not given in full),.,.,.,.,45,.
NC(N)=N[C@@H]1C(O)[C@H](N=C(N)N)[C@@H](O)C(O)[C@H]1O (stereo not given in full),.,.,.,.,7,.
Cc1ccc(NC(=O)CN2C(=O)S/C(=C\c3cccn3-c3cccc(C(=O)O)c3)C2=O)c(C)c1,.,.,65*,.,.,1
CC(C)(C)c1nc(SCC(=O)NCc2ccco2)c2ccccc2n1,.,.,38*,.,.,17
SMILES,ERa SRC1 pot,ERb SRC1 inh,FAK inh,ERa SRC1 inh,Smad3 inh,FAK inh conf
c1ccc(-c2nccc(-c3ccc(-n4cnc5ccccc54)cc3)n2)cc1,148,63*[fluorescence artefact?],86*,92*[fluorescence artefact?],0,81*
C(CCc1nnc2c(n1)CCCC2)Cc1nnc2c(n1)CCCC2,.,.,.,.,-3,.
COc1ccc2nc(-c3ccc(N)cc3)[nH]c2c1,98,10,2,1,8,.
CC[C@H]1CC[C@H]2[C@H]3CC=C4C[C@H](OC(C)=O)[C@@H](N)C[C@@]4(C)[C@@H]3CC[C@]12C,.,.,.,.,-4,.
CN(C)c1ccc(-n2cc3c(=O)n(C)c(=O)n(C)c3c2)cc1,83,-10,27*,0,-3,8
CCOC(=O)CC(=O)Nc1ccccc1C(=O)O,.,.,-1,.,.,.
